# Measurements: PubChem BioAssay (NCI)
# Compounds without any hit were thinned out: in the full panel of roughly 79,000, 15% have a hit. Unmarked numbers belong to inactive results. Active and inactive are the calls of the source. Cut-off read from the data, not from the text of the source: active = growth inhibition above about 70%; inactive = the rest.
# Tests used:
# [1] = NCI Yeast Anticancer Drug Screen. Data for the rad52 strain (AID 147);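 note: 0% = growth of vehicle-treated control cultures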; conditions: S. cerevisiae rad52 mutant growth inhibition, hits give high values
# Procedure, shortened: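 Growth of repair-deficient yeast cells was compared between compound-treated and vehicle-treated cultures to give percent inhibition.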
# [2] = NCI Yeast Anticancer Drug Screen. Data for the wt1 strain (AID 149);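 note: 0% = growth of vehicle-treated wt1 cultures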; conditions: S. cerevisiae wt1 strain (SPY 50644) growth inhibition, hits give high values
# Procedure, shortened: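 Each compound is tested on wt1 yeast and the loss of growth versus vehicle gives the inhibition value.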
# [3] = NCI Yeast Anticancer Drug Screen. Data for the rad50EPP+ strain (AID 151);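 note: 0% = growth of vehicle-treated control cultures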; conditions: S. cerevisiae rad50 mutant strain, hits give high values
# Procedure, shortened: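 Measured: growth inhibition of rad50EPP+ yeast. Reference: vehicle-treated controls. Screen uses strains with defined genetic alterations in DNA damage repair or cell cycle control.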
# [4] = NCI Yeast Anticancer Drug Screen. Data for the mgt1 strain (AID 153); conditions: S. cerevisiae mgt1 mutant growth inhibition, hits give high values
# Procedure, shortened: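 Compounds were applied to mgt1 mutant yeast, and growth was then compared against vehicle-treated control cultures to give percent inhibition.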
# [5] = NCI Yeast Anticancer Drug Screen. Data for the rad50 strain (AID 155);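 note: 0% = growth of vehicle-only cultures of the same strain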; conditions: S. cerevisiae rad50 strain growth inhibition, hits give high values
# Procedure, shortened: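 Vehicle-treated cultures provide the reference for the growth inhibition reported for compound-exposed, repair-deficient yeast.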
# [6] = NCI Yeast Anticancer Drug Screen. Data for the mec2-1 strain (AID 157); conditions: S. cerevisiae mec2-1 strain, hits give high values
# Procedure, shortened: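 Compounds were applied to mec2-1 yeast cells. Their growth was then compared with that of vehicle-treated cultures to give growth inhibition.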
# [7] = NCI Yeast Anticancer Drug Screen. Data for the rad14 strain (AID 159);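 note: 0% = growth of vehicle-treated control cultures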; conditions: S. cerevisiae rad14 strain growth inhibition, hits give high values
# Procedure, shortened: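 Inhibition of growth is reported for a repair-deficient yeast mutant following compound treatment, calculated relative to cultures that received vehicle.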
# [8] = NCI Yeast Anticancer Drug Screen. Data for the sgs1 mgt1 strain (AID 161);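 note: 0% = growth of cultures given vehicle only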; conditions: S. cerevisiae sgs1 mgt1 strain, hits give high values
# Procedure, shortened: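 Compounds are added to genetically altered yeast, and growth is compared with cultures given vehicle alone to give percent inhibition.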
# [9] = NCI Yeast Anticancer Drug Screen. Data for the CLN2oe strain (AID 163);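 note: 0% = growth of vehicle-only control cultures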; conditions: S. cerevisiae CLN2oe strain, hits give high values
# Procedure, shortened: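 Cells of an engineered yeast line with disturbed cell-cycle regulation are treated with compound. Inhibition of growth is then calculated relative to the vehicle-treated reference.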
# [10] = NCI Yeast Anticancer Drug Screen. Data for the cln2 rad14 strain (AID 165);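 note: 0% = growth equal to vehicle treated cultures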; conditions: S. cerevisiae cln2 rad14 strain, hits give high values
# Procedure, shortened: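 Strain: cln2 rad14 yeast, altered in cell cycle control and DNA damage repair. Read-out: growth inhibition vs vehicle.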
# [11] = NCI Yeast Anticancer Drug Screen. Data for the bub3 strain (AID 167); conditions: S. cerevisiae bub3 mutant strain, hits give high values
# Procedure, shortened: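 Mutant yeast screening strain plus compound; vehicle-treated cultures serve as the 0% inhibition reference.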
# [12] = NCI Yeast Anticancer Drug Screen. Data for the wt2 strain (AID 169); conditions: S. cerevisiae wt2 strain growth inhibition, hits give high values
# Procedure, shortened: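 Growth of compound-treated yeast is measured and expressed as inhibition relative to vehicle-only controls.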
# [13] = NCI Yeast Anticancer Drug Screen. Data for the mlh1 strain (AID 171);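 note: 0% = growth of vehicle-treated control cultures of the same strain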; conditions: S. cerevisiae mlh1 strain growth inhibition, hits give high values
# Procedure, shortened: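 Test agents were incubated with yeast bearing a defined DNA damage repair or cell cycle control alteration; values are growth inhibition normalised to vehicle-treated cultures.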
# [14] = NCI Yeast Anticancer Drug Screen. Data for the sgs1 strain (AID 173);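 note: 0% = growth of vehicle-only control cultures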; conditions: S. cerevisiae sgs1 mutant, hits give high values
# Procedure, shortened: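 Strain with an altered DNA repair or cell cycle pathway exposed to compound. Growth then measured. Value = inhibition versus vehicle control.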
# [15] = NCI Yeast Anticancer Drug Screen. Data for the mlh1 rad18 strain (AID 175); conditions: S. cerevisiae mlh1 rad18 strain growth inhibition, hits give high values
# Procedure, shortened: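 A repair-deficient yeast strain is exposed to test compound, and growth is scored relative to vehicle-treated controls.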
# [16] = NCI Yeast Anticancer Drug Screen. Data for the rad18 strain (AID 177); conditions: S. cerevisiae rad18 mutant growth inhibition, hits give high values
# Procedure, shortened: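 DNA-repair-defective yeast; compound treatment; growth inhibition scored against vehicle.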
# [17] = at 5.0 µM (retest, dose inferred, filed as 0.5)
# [18] = at 50.0 µM (retest, dose inferred, filed as 5.0)
smiles,measurement,setting,value
CCC1(O)C(=O)OCc2c1cc1n(c2=O)Cc2c-1nc1ccccc1c2OC (configuration not stated),growth inhibition,[1]; at 1.2 µM,80% (active)
same,growth inhibition,[1]; at 3.7 µM,90% (active)
same,growth inhibition,[1]; at 11.0 µM,93% (active)
same,growth inhibition,[1]; at 33.0 µM,93% (active)
same,growth inhibition,[1]; at 100.0 µM,90% (active)
same,growth inhibition,[2]; at 1.2 µM,11%
same,growth inhibition,[2]; at 3.7 µM,12%
same,growth inhibition,[2]; at 11.0 µM,13%
same,growth inhibition,[2]; at 33.0 µM,12%
same,growth inhibition,[2]; at 100.0 µM,11%
same,growth inhibition,[3]; at 1.2 µM,15%
same,growth inhibition,[3]; at 3.7 µM,28%
same,growth inhibition,[3]; at 11.0 µM,10%
same,growth inhibition,[3]; at 33.0 µM,22%
same,growth inhibition,[3]; at 100.0 µM,27%
same,growth inhibition,[4]; at 1.2 µM,-1%
same,growth inhibition,[4]; at 3.7 µM,10%
same,growth inhibition,[4]; at 11.0 µM,4%
same,growth inhibition,[4]; at 33.0 µM,8%
same,growth inhibition,[4]; at 100.0 µM,-10%
same,growth inhibition,[5]; at 1.2 µM,85% (active)
same,growth inhibition,[5]; at 3.7 µM,93% (active)
same,growth inhibition,[5]; [17],94% (active)
same,growth inhibition,[5]; at 11.0 µM,94% (active)
same,growth inhibition,[5]; at 33.0 µM,94% (active)
same,growth inhibition,[5]; [18],90% (active)
same,growth inhibition,[5]; at 50.0 µM,71.2% (active)
same,growth inhibition,[5]; at 100.0 µM,93% (active)
same,growth inhibition,[6]; at 1.2 µM,1%
same,growth inhibition,[6]; at 3.7 µM,13%
same,growth inhibition,[6]; [17],54%
same,growth inhibition,[6]; at 11.0 µM,28%
same,growth inhibition,[6]; at 33.0 µM,41%
same,growth inhibition,[6]; [18],62%
same,growth inhibition,[6]; at 50.0 µM,33.1%
same,growth inhibition,[6]; at 100.0 µM,43%
same,growth inhibition,[7]; at 1.2 µM,6%
same,growth inhibition,[7]; at 3.7 µM,17%
same,growth inhibition,[7]; at 11.0 µM,15%
same,growth inhibition,[7]; at 33.0 µM,20%
same,growth inhibition,[7]; at 100.0 µM,15%
same,growth inhibition,[8]; [17],31%
same,growth inhibition,[8]; [18],33%
same,growth inhibition,[8]; at 50.0 µM,-13.6%
same,growth inhibition,[9]; at 1.2 µM,-8%
same,growth inhibition,[9]; at 3.7 µM,8%
same,growth inhibition,[9]; at 11.0 µM,16%
same,growth inhibition,[9]; at 33.0 µM,24%
same,growth inhibition,[9]; at 100.0 µM,27%
same,growth inhibition,[10]; [17],19%
same,growth inhibition,[10]; [18],18%
same,growth inhibition,[10]; at 50.0 µM,2.7%
same,growth inhibition,[11]; at 1.2 µM,-10%
same,growth inhibition,[11]; at 3.7 µM,-1%
same,growth inhibition,[11]; [17],6%
same,growth inhibition,[11]; at 11.0 µM,0%
same,growth inhibition,[11]; at 33.0 µM,0%
same,growth inhibition,[11]; [18],11%
same,growth inhibition,[11]; at 50.0 µM,-41.5%
same,growth inhibition,[11]; at 100.0 µM,-13%
same,growth inhibition,[12]; at 1.2 µM,10%
same,growth inhibition,[12]; at 3.7 µM,-5%
same,growth inhibition,[12]; at 11.0 µM,-10%
same,growth inhibition,[12]; at 33.0 µM,2%
same,growth inhibition,[12]; at 100.0 µM,-17%
same,growth inhibition,[13]; at 1.2 µM,7%
same,growth inhibition,[13]; at 3.7 µM,19%
same,growth inhibition,[13]; at 11.0 µM,22%
same,growth inhibition,[13]; at 33.0 µM,20%
same,growth inhibition,[13]; at 100.0 µM,8%
same,growth inhibition,[14]; at 1.2 µM,12%
same,growth inhibition,[14]; at 3.7 µM,18%
same,growth inhibition,[14]; at 11.0 µM,20%
same,growth inhibition,[14]; at 33.0 µM,25%
same,growth inhibition,[14]; at 100.0 µM,8%
same,growth inhibition,[15]; [17],43%
same,growth inhibition,[15]; [18],33%
same,growth inhibition,[16]; at 1.2 µM,1%
same,growth inhibition,[16]; at 3.7 µM,-4%
same,growth inhibition,[16]; at 11.0 µM,5%
same,growth inhibition,[16]; at 33.0 µM,1%
same,growth inhibition,[16]; at 100.0 µM,1%
O=[N+]([O-])c1ccc(C=Cc2ccccc2)cc1.[C-]#[O+].[C-]#[O+].[C-]#[O+].[Cr],growth inhibition,[1]; at 1.2 µM,8%
same,growth inhibition,[1]; at 3.7 µM,28%
same,growth inhibition,[1]; at 11.0 µM,70% (active)
same,growth inhibition,[1]; at 33.0 µM,88% (active)
same,growth inhibition,[1]; at 100.0 µM,82% (active)
same,growth inhibition,[2]; at 1.2 µM,-2%
same,growth inhibition,[2]; at 3.7 µM,-1%
same,growth inhibition,[2]; at 11.0 µM,1%
same,growth inhibition,[2]; at 33.0 µM,65%
same,growth inhibition,[2]; at 100.0 µM,79% (active)
same,growth inhibition,[3]; at 1.2 µM,10%
same,growth inhibition,[3]; at 3.7 µM,32%
same,growth inhibition,[3]; at 11.0 µM,62%
same,growth inhibition,[3]; at 33.0 µM,71% (active)
same,growth inhibition,[3]; at 100.0 µM,67%
same,growth inhibition,[5]; at 1.2 µM,6%
same,growth inhibition,[5]; at 3.7 µM,18%
same,growth inhibition,[5]; [17],39%
same,growth inhibition,[5]; at 11.0 µM,54%
same,growth inhibition,[5]; at 33.0 µM,83% (active)
same,growth inhibition,[5]; [18],95% (active)
same,growth inhibition,[5]; at 50.0 µM,76.9% (active)
same,growth inhibition,[5]; at 100.0 µM,79% (active)
same,growth inhibition,[6]; at 1.2 µM,0%
same,growth inhibition,[6]; at 3.7 µM,1%
same,growth inhibition,[6]; [17],5%
same,growth inhibition,[6]; at 11.0 µM,8%
same,growth inhibition,[6]; at 33.0 µM,71% (active)
same,growth inhibition,[6]; [18],86% (active)
same,growth inhibition,[6]; at 50.0 µM,79.8% (active)
same,growth inhibition,[6]; at 100.0 µM,72% (active)
same,growth inhibition,[7]; at 1.2 µM,3%
same,growth inhibition,[7]; at 3.7 µM,12%
same,growth inhibition,[7]; at 11.0 µM,53%
same,growth inhibition,[7]; at 33.0 µM,83% (active)
same,growth inhibition,[7]; at 100.0 µM,82% (active)
same,growth inhibition,[8]; [17],44%
same,growth inhibition,[8]; [18],95% (active)
same,growth inhibition,[8]; at 50.0 µM,66%
same,growth inhibition,[9]; at 1.2 µM,-3%
same,growth inhibition,[9]; at 3.7 µM,-9%
same,growth inhibition,[9]; at 11.0 µM,-16%
same,growth inhibition,[9]; at 33.0 µM,69%
same,growth inhibition,[9]; at 100.0 µM,70% (active)
same,growth inhibition,[10]; [17],10%
same,growth inhibition,[10]; [18],91% (active)
same,growth inhibition,[10]; at 50.0 µM,70.9% (active)
same,growth inhibition,[11]; at 1.2 µM,2%
same,growth inhibition,[11]; at 3.7 µM,10%
same,growth inhibition,[11]; [17],-19%
same,growth inhibition,[11]; at 11.0 µM,2%
same,growth inhibition,[11]; at 33.0 µM,67%
same,growth inhibition,[11]; [18],91% (active)
same,growth inhibition,[11]; at 50.0 µM,69.5%
same,growth inhibition,[11]; at 100.0 µM,82% (active)
same,growth inhibition,[12]; at 1.2 µM,-1%
same,growth inhibition,[12]; at 3.7 µM,-1%
same,growth inhibition,[12]; at 11.0 µM,7%
same,growth inhibition,[12]; at 33.0 µM,80% (active)
same,growth inhibition,[12]; at 100.0 µM,83% (active)
